Measurements published in the supplement of paper PMC12645437, “Orthogonal IMiD-Degron Pairs Induce Selective Protein Degradation in Cells” (ACS Chemical Biology, 2025).
Whole data set: some 8,300 sequences, median “log2 fold change of degron read counts, EGFP-low vs EGFP+ sorted cells (limma voom), compound-induced degradation” near -1.1, cut for the highest 2% near 3.2. For the sample, the highest values were picked, then their nearest neighbours and some sequences at random.

T1: CRBN, Q96SW2
T1 chain: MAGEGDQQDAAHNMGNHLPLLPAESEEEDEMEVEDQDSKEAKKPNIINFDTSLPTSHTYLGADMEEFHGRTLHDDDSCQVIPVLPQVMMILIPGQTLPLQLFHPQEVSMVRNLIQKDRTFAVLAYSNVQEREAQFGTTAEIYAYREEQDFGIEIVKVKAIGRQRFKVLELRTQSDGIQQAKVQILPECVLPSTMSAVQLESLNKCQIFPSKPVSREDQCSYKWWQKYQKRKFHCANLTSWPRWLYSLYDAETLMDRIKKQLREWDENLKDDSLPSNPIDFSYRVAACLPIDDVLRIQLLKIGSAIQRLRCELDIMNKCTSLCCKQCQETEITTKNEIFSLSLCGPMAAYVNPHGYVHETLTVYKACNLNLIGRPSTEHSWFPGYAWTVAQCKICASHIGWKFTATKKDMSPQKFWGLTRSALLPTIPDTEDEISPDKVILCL


Target: T1, CRBN, Q96SW2
Test: log2 fold change of degron read counts, EGFP-low vs EGFP+ sorted cells (limma voom), compound-induced degradation; higher = more compound-induced degradation of the degron-EGFP fusion; degrons are variants of IKZF1/3 zinc finger 2; compound dose not given here
Settings: Jurkat, 18 h
[1] = compound: compound 19 (5-tert-butyl-thalidomide)
[2] = compound: compound 22 (5-morpholino-thalidomide)
[3] = compound: compound 33 (diphenyl IMiD analogue)
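Note: pooled lentiviral library of zinc finger degron-EGFP fusions in mCherry-positive Jurkat cells, FACS-sorted after compound exposure, with degron abundance counted by next-generation sequencing.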

Row | Sequence | log2 fold change of degron read counts [1] | log2 fold change of degron read counts [2] | log2 fold change of degron read counts [3] | log2 fold change of degron read counts (compound: thalidomide)
1 | FHCEICGRHFTQKGNLLRHIKL [46F_47H_49E_50I_52G_53R_54H_55F_67L_, Q9UKT9] | -0.861 | -2.23 | -1.35 | -1.95
2 | FVCNQCGACFTQKGNLLRHIKL [46F_47V_49N_50Q_52G_53A_54C_55F_67L_, Q9UKT9] | -2.19 | -2.11 | -0.29 | -1.14
3 | LNCPICGFECTQKGNLLRHIKL [46L_47N_49P_50I_52G_53F_54E_55C_67L_, Q9UKT9] | 1.07 | -0.0323 | 0.322 | 1
4 | FWCEQCGARFTQKGNLLRHIKL [46F_47W_49E_50Q_52G_53A_54R_55F_67L_, Q9UKT9] | 1.69 | 3.12 | 0.0332 | -0.593
5 | FMCPICGRPFTQKGNLLRHIKL [46F_47M_49P_50I_52G_53R_54P_55F_67L_, Q9UKT9] | 0.216 | 0.55 | 1.39 | 0.856
6 | FSCEICGREFTQKGNLLRHIKL [46F_47S_49E_50I_52G_53R_54E_55F_67L_, Q9UKT9] | -2.51 | -2.86 | -1.9 | -2.01
7 | FACDQCGASFTQKGNLLRHIKL [46F_47A_49D_50Q_52G_53A_54S_55F_67L_, Q9UKT9] | -0.53 | -1.83 | -2.25 | -3.41
8 | FSCEVCGATFTQKGNLLRHIKL [46F_47S_49E_50V_52G_53A_54T_55F_67L_, Q9UKT9] | 2.73 | 2.4 | 1.63 | 1.3
9 | FACEVCGATFTQKGNLLRHIKL [46F_47A_49E_50V_52G_53A_54T_55F_67L_, Q9UKT9] | 3.32 | 2.03 | 0.449 | -0.11
10 | FRCEVCGATFTQKGNLLRHIKL [46F_47R_49E_50V_52G_53A_54T_55F_67L_, Q9UKT9] | -0.885 | -1.05 | 1.42 | 1.06
11 | FNCEVCGATFTQKGNLLRHIKL [46F_47N_49E_50V_52G_53A_54T_55F_67L_, Q9UKT9] | 1.35 | 0.0506 | 0.168 | -0.31
12 | FDCEVCGATFTQKGNLLRHIKL [46F_47D_49E_50V_52G_53A_54T_55F_67L_, Q9UKT9] | 0.941 | -0.571 | -0.022 | 0.317
13 | FWCEVCGATFTQKGNLLRHIKL [46F_47W_49E_50V_52G_53A_54T_55F_67L_, Q9UKT9] | 2.75 | 3.75 | 1.87 | 0.335
14 | FGCEVCGATFTQKGNLLRHIKL [46F_47G_49E_50V_52G_53A_54T_55F_67L_, Q9UKT9] | 3.09 | 2.54 | 0.976 | 0.784
15 | FKCEVCGATFTQKGNLLRHIKL [46F_47K_49E_50V_52G_53A_54T_55F_67L_, Q9UKT9] | -1.63 | -3.47 | -2.68 | -1.11
16 | FCCEVCGATFTQKGNLLRHIKL [46F_47C_49E_50V_52G_53A_54T_55F_67L_, Q9UKT9] | 1.77 | 2.12 | 2.55 | 2.46
17 | FMCEVCGATFTQKGNLLRHIKL [46F_47M_49E_50V_52G_53A_54T_55F_67L_, Q9UKT9] | -1.56 | -0.319 | 2.09 | 0.937
18 | FQCEVCGATFTQKGNLLRHIKL [46F_47Q_49E_50V_52G_53A_54T_55F_67L_, Q9UKT9] | 0.152 | 2.64 | 2.01 | 3.74
19 | FYCEVCGATFTQKGNLLRHIKL [46F_47Y_49E_50V_52G_53A_54T_55F_67L_, Q9UKT9] | 3.1 | 4.14 | 2.47 | 1.12
20 | LLCEICGFNCTQKGNLLRHIKL [46L_47L_49E_50I_52G_53F_54N_55C_67L_, Q9UKT9] | -1.18 | -1.96 | -1.11 | -0.267
21 | FYCEICGRPFTQKGNLLRHIKL [46F_47Y_49E_50I_52G_53R_54P_55F_67L_, Q9UKT9] | 3.04 | 1.62 | 1.39 | 0.0233
22 | FACNQCGHHFTQKGNLLRHIKL [46F_47A_49N_50Q_52G_53H_54H_55F_67L_, Q9UKT9] | -2.3 | -2.72 | -2.62 | -2.01
23 | FDCNQCGASFTQKGNLLRHIKL [46F_47D_49N_50Q_52G_53A_54S_55F_67L_, Q9UKT9] | -2.01 | -2.73 | -2.35 | -2.1
24 | FYCPICGHYFTQKGNLLRHIKL [46F_47Y_49P_50I_52G_53H_54Y_55F_67L_, Q9UKT9] | -0.992 | -1.44 | -0.727 | -1.13
25 | FWCPICGAFFTQKGNLLRHIKL [46F_47W_49P_50I_52G_53A_54F_55F_67L_, Q9UKT9] | 2.39 | 3 | 1.83 | 0.77
26 | LKCNQCGFQCTQKGNLLRHIKL [46L_47K_49N_50Q_52G_53F_54Q_55C_67L_, Q9UKT9] | -2.34 | -2.76 | -2.86 | -2.48
27 | FKCDQCGAEFTQKGNLLRHIKL [46F_47K_49D_50Q_52G_53A_54E_55F_67L_, Q9UKT9] | -2.81 | -1.6 | -3.49 | -3
28 | FVCEVCGATFTQKGNLLRHIKL [46F_47V_49E_50V_52G_53A_54T_55F_67L_, Q9UKT9] | -0.246 | 1.36 | 1.98 | 2.24
29 | FFCEVCGATFTQKGNLLRHIKL [46F_47F_49E_50V_52G_53A_54T_55F_67L_, Q9UKT9] | 2.72 | 3.74 | 1.9 | 1.47
30 | FLCEVCGATFTQKGNLLRHIKL [46F_47L_49E_50V_52G_53A_54T_55F_67L_, Q9UKT9] | -1.71 | -1.32 | 0.752 | 1.34
